“And” between values parts separate entries of the source, which are not always exact repeats. Identical values can stand only once. Records with an inconclusive call do not appear. The source made the active and inactive calls. Unless noted, calls follow the shape of the dose curve; as a rule, active = well fitted curve in the direction sought with a large enough effect in the repeat runs; inconclusive = weak or mixed curves; inactive = no such curve, though single readings can be large; an effect the other way counts as inactive or inconclusive.
System: not listed separately
Test: A High-Content qHTS Against Drug Library for the Identification of Small Molecules that Inhibit DYT1 Early Onset Primary Dystonia-Associated Cell Pathology (AID 1645839; calls by dose curve)
Details: HEK293 Flp-In EGFP-delE TorsinA, punctate imaging, 48 h; series mostly up to 46.1 µM; % pathology change, negative = correction: at the top concentration
Procedure, shortened: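 Readout: %pathology, the punctate EGFP-TorsinA distribution from imaging, as the primary channel and cell count as the toxicity counterscreen. HEK293 Flp-In cells expressing delE TorsinA were induced with tetracycline and treated with compound for 48 h.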

Compound | % pathology change, negative = correction
CCc1cc(OC)c(C[C@H](C)N)cc1OC | -12.1% [at 104 µM] (inactive)
COP(=O)(OC)C(O)C(Cl)(Cl)Cl (stereo not given) | -1.37% (inactive)
Oc1c(Br)cc(Br)cc1Br | -4.37% (inactive)
C#C[C@]1(O)CC[C@H]2[C@@H]3CCC4=CC(=O)CCC4=C3C=C[C@@]21CC | 2.12% (inactive)
C=CCN1CC[C@]23CCCC[C@H]2[C@H]1Cc1ccc(O)cc13 | 5.74% (inactive)
O=c1[nH]c2cc(Cl)ccc2n1C1CCNCC1 | 12% (inactive)
CN1C(=O)CN=C(c2ccccc2)c2cc(Cl)ccc21 | 2.65% (inactive)
c1ccc2nc(N3CCNCC3)ccc2c1 | -7.25% (inactive)
CCS(=O)(=O)C(C)(C)S(=O)(=O)CC | -1.29% (inactive)
CNC(C)Cc1ccccc1OC (stereo not given) | 3.05% (inactive)
O=C(O)CCCCCCNC1c2ccccc2CCc2ccccc21 | 13.8% (inactive)
CC[C@H]1C[C@H]2[C@@H]3CCC4=CC(=O)CC[C@@H]4[C@H]3CC[C@]2(C)[C@H]1O | -12.4% (inactive)
C[N+](C)(C)CCOC(=O)C(O)(c1ccccc1)c1ccccc1 | 7.92% (inactive)
C[C@H]1C(=O)O[C@@H]2CCN3CC=C(COC(=O)[C@](C)(O)[C@]1(C)O)[C@H]23 | 8.37% (inactive)
COc1cc(CC#N)cc(OC)c1OC | 8.8% (inactive)
CC(C)[N+](C)(CCC(C(N)=O)(c1ccccc1)c1ccccc1)C(C)C | -0.708% (inactive)
O=C(CBr)Nc1ccc(Cl)cc1C(=O)c1ccccc1F | -10.3% (inactive)
CCOC(=O)C(c1c(O)c2ccccc2oc1=O)c1c(O)c2ccccc2oc1=O | -18.9% (inactive)
C[C@@H]1CC[C@H]2[C@@H](C)C(=O)O[C@@H]3O[C@@]4(C)CC[C@@H]1[C@]32OO4 | -0.53% (inactive)
CCCOC(=O)Cc1ccc(OCC(=O)N(CC)CC)c(OC)c1 | 2.95% (inactive)
CC(Cc1ccccc1)NCc1ccccc1Cl (stereo not given) | -22% (inactive)
C=CC[C@]1(O)CC[C@H]2[C@@H]3CCC4=CC(=O)CCC4=C3C=C[C@@]21C | -23.8% (inactive)
C1CN2CCC1CC2 | -15.3% (inactive)
CCOC(=O)NC(C)(C)Cc1ccc(Cl)cc1 | 5.84% (inactive)
Cc1ncc2n1-c1ccc(Cl)cc1C(c1ccccc1F)=NC2 | 0.778% (inactive)
CC(Cc1ccc2c(c1)OCO2)NO (stereo not given) | -23.8% [at 104 µM] (inactive)
C[C@]12Cc3nonc3C[C@@H]1CC[C@@H]1[C@@H]2CC[C@@]2(C)[C@H]1CC[C@]2(C)O | -17.2% (inactive)
CC(C)NCC(O)c1ccc(N)c(C#N)c1 (stereo not given) | 0.912% (inactive)
NCc1cccnc1 | 2.69% (inactive)

Target: Cytochrome P450 2D6 (Homo sapiens) (UniProt P10635)
Test: Cytochrome P450 family 2 subfamily D member 6 (CYP2D6) small molecule antagonists: luciferase biochemical (cell-free) qHTS assay (AID 1645840); also: nearly all actives have a fitted effect of over 55% in size; also: potency is read from the fitted curve at half-maximal effect; as to activity change, negative = inhibition: % is scaled to controls: 0 for no effect and ±100 for the full control effect
Details: P450-Glo CYP2D6 enzyme, luciferin luminescence, 1 h; series mostly up to 57.4 µM; activity change, negative = inhibition: at the top concentration
Procedure, shortened: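 P450-Glo luminescent screen: recombinant CYP2D6 enzyme–proluciferin substrate mix preincubated with compound 10 min at room temperature, then NADPH regeneration added for 1 h at room temperature. Detection reagent added for 20 min; luciferin light read as relative luminescence units.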

Cytochrome P450 2D6 (Homo sapiens), sequence (P10635 whole entry, looked up): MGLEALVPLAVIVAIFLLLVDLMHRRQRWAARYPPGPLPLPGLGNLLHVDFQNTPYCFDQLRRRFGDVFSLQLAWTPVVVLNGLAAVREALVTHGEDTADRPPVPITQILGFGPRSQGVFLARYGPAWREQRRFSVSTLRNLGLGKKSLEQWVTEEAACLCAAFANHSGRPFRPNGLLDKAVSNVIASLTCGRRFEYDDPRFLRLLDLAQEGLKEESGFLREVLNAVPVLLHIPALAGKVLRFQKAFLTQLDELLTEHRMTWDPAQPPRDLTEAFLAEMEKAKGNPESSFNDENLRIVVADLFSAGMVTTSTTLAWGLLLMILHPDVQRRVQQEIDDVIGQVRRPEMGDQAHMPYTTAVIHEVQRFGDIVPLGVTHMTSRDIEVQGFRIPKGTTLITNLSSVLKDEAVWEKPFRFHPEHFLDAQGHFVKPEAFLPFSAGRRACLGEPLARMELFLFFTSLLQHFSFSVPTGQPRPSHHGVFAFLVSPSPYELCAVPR

Compound | activity change, negative = inhibition | Potency
Oc1c(Br)cc(Br)cc1Br | -4.83% (inactive) | 
CC1COC2(c3ccccc3Cl)c3cc(Cl)ccc3NC(=O)CN12 (stereo not given) |  | 11 µM (active)
C#C[C@]1(O)CC[C@H]2[C@@H]3CCC4=CC(=O)CCC4=C3C=C[C@@]21CC |  | 0.977 µM (active)
O=c1[nH]c2cc(Cl)ccc2n1C1CCNCC1 |  | 19.5 µM (active)
COc1cc(CC(C)N)c(OC)cc1Br (stereo not given) |  | 29.2 µM (active)
c1ccc2nc(N3CCNCC3)ccc2c1 | -17.3% (inactive) | 
CCS(=O)(=O)C(C)(C)S(=O)(=O)CC | 10.1% (inactive) | 
CC[C@H]1C[C@H]2[C@@H]3CCC4=CC(=O)CC[C@@H]4[C@H]3CC[C@]2(C)[C@H]1O | -7.52% (inactive) | 
C[N+](C)(C)CCOC(=O)C(O)(c1ccccc1)c1ccccc1 |  | 15.5 µM (active)
C[C@H]1C(=O)O[C@@H]2CCN3CC=C(COC(=O)[C@](C)(O)[C@]1(C)O)[C@H]23 | 11.3% (inactive) | 
CCC(=O)O[C@H]1CC[C@H]2[C@@H]3CCC4=CC(=O)CC[C@]4(C)[C@H]3CC[C@]12C |  | 16.9 µM (active)
COc1cc(CC#N)cc(OC)c1OC | -3.09% (inactive) | 
CC(C)[N+](C)(CCC(C(N)=O)(c1ccccc1)c1ccccc1)C(C)C |  | 1.95 µM (active)
CCOC(=O)C(c1c(O)c2ccccc2oc1=O)c1c(O)c2ccccc2oc1=O | -0.54% (inactive) | 
CCCOC(=O)Cc1ccc(OCC(=O)N(CC)CC)c(OC)c1 | 12.9% (inactive) | 
CC(Cc1ccccc1)NCc1ccccc1Cl (stereo not given) |  | 0.155 µM (active)
Nc1ccc(N)cc1 |  | 3.09 µM (active)
C1CN2CCC1CC2 | 17% (inactive) | 
CCC(OC(C)=O)C(CC(C)NC)(c1ccccc1)c1ccccc1 (stereo not given) |  | 18 µM (active)
CCOC(=O)NC(C)(C)Cc1ccc(Cl)cc1 | -22.6% (inactive) | 
C=CCOC(Cn1ccnc1)c1ccc(Cl)cc1Cl (stereo not given) |  | 2.88 µM (active)
CC(Cc1ccc2c(c1)OCO2)NO (stereo not given) |  | 61.1 µM (active)
O=C(CCl)c1ccc(Cl)cc1Cl | -9.45% (inactive) | 
C[C@]12Cc3nonc3C[C@@H]1CC[C@@H]1[C@@H]2CC[C@@]2(C)[C@H]1CC[C@]2(C)O | -27.5% (inactive) | 
NCc1cccnc1 | -3.65% (inactive) | 
CC[C@]1(O)CC[C@H]2[C@@H]3CCC4=CCCC[C@@H]4[C@H]3CC[C@@]21C |  | 17.4 µM (active)

Target: Cytochrome P450 2C9 (Homo sapiens) (UniProt P11712)
Test: Cytochrome P450 family 2 subfamily C member 9 (CYP2C9) small molecule antagonists: luciferase biochemical (cell-free) qHTS assay (AID 1645842); also: nearly all actives have a fitted effect of over 55% in size; also: potency is read from the fitted curve at half-maximal effect; as to activity change, negative = inhibition: % is scaled to controls: 0 for no effect and ±100 for the full control effect
Details: P450-Glo CYP2C9 enzyme assay, luciferin luminescence; series mostly up to 57.4 µM; activity change, negative = inhibition: at the top concentration
Procedure, shortened: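 Luminescence, after 20 min with luciferin detection reagent, reflected CYP2C9 turnover during a 1 h NADPH-driven reaction at 37C. Enzyme-substrate mix contained 0.4% bovine serum albumin and was preincubated with compound 10 min at room temperature.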

Cytochrome P450 2C9 (Homo sapiens), sequence (P11712 whole entry, looked up): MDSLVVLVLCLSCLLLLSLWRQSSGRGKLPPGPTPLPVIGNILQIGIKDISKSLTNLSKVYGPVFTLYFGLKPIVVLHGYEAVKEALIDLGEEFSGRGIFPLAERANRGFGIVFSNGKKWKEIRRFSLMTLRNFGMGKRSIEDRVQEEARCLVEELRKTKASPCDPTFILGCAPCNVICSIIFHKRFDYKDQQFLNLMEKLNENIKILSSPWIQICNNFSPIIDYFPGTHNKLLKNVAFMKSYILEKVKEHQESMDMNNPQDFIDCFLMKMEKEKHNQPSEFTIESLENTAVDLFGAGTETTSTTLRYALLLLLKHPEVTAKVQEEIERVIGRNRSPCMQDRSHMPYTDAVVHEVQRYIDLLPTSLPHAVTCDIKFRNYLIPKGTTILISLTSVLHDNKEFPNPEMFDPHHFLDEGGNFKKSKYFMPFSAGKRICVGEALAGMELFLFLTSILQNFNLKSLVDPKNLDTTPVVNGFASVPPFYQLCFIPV

Compound | activity change, negative = inhibition | Potency
CCc1cc(OC)c(C[C@H](C)N)cc1OC | 3.34% [at 115 µM] (inactive) | 
Oc1c(Br)cc(Br)cc1Br | 12.9% (inactive) | 
CC1COC2(c3ccccc3Cl)c3cc(Cl)ccc3NC(=O)CN12 (stereo not given) |  | 24.5 µM (active)
C#C[C@]1(O)CC[C@H]2[C@@H]3CCC4=CC(=O)CCC4=C3C=C[C@@]21CC | 8.78% (inactive) | 
C=CCN1CC[C@]23CCCC[C@H]2[C@H]1Cc1ccc(O)cc13 | 9.66% (inactive) | 
O=c1[nH]c2cc(Cl)ccc2n1C1CCNCC1 | -12.8% (inactive) | 
COc1cc(CC(C)N)c(OC)cc1Br (stereo not given) | 0.308% [at 115 µM] (inactive) | 
c1ccc2nc(N3CCNCC3)ccc2c1 | 0.978% (inactive) | 
CCS(=O)(=O)C(C)(C)S(=O)(=O)CC | 8.17% (inactive) | 
CNC(C)Cc1ccccc1OC (stereo not given) | 5.41% (inactive) | 
O=C(O)CCCCCCNC1c2ccccc2CCc2ccccc21 | -0.0665% (inactive) | 
C[N+](C)(C)CCOC(=O)C(O)(c1ccccc1)c1ccccc1 | 4.85% (inactive) | 
C[C@H]1C(=O)O[C@@H]2CCN3CC=C(COC(=O)[C@](C)(O)[C@]1(C)O)[C@H]23 | 10.1% (inactive) | 
CCC(=O)O[C@H]1CC[C@H]2[C@@H]3CCC4=CC(=O)CC[C@]4(C)[C@H]3CC[C@]12C |  | 24.5 µM (active) and 10.7 µM (active)
COc1cc(CC#N)cc(OC)c1OC | 7.04% (inactive) | 
CCOC(=O)C(c1c(O)c2ccccc2oc1=O)c1c(O)c2ccccc2oc1=O |  | 3.09 µM (active)
CCCOC(=O)Cc1ccc(OCC(=O)N(CC)CC)c(OC)c1 | 76.2% (inactive) | 
Nc1ccc(N)cc1 |  | 15.5 µM (active)
C=CC[C@]1(O)CC[C@H]2[C@@H]3CCC4=CC(=O)CCC4=C3C=C[C@@]21C |  | 11 µM (active)
C1CN2CCC1CC2 | 2.84% (inactive) | 
CCOC(=O)NC(C)(C)Cc1ccc(Cl)cc1 |  | 15.5 µM (active)
C=CCOC(Cn1ccnc1)c1ccc(Cl)cc1Cl (stereo not given) |  | 0.683 µM (active)
CC(Cc1ccc2c(c1)OCO2)NO (stereo not given) |  | 38.6 µM (active)
NCc1cccnc1 | 13.4% (inactive) | 
CC[C@]1(O)CC[C@H]2[C@@H]3CCC4=CCCC[C@@H]4[C@H]3CC[C@@]21C | 0.928% (inactive) | 
